Nrf2 inh: Nrf2 pathway inhibition. Potency, µM (doses to about 46 µM), for the others: at the highest dose activity change, negative = inhibition, usual class: inhibitors. A549 ARE-Fluc reporter, luciferase luminescence, 18-24 h. 360,000 compounds, 2.1% hits; further: on the % scale 0 is the no-effect control and ±100 the full control effect; nearly all actives have a fitted effect of over 60% in size
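In this cell-based qHTS, ARE-driven firefly luciferase in A549 cells reports Nrf2 activity; the luminescent signal after BugLite lysis is the measured value, with a prior CellTiter-Fluor read for cell health.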
mIDH1 inhibitor: inhibitors of human mutant IDH1 R132H; O75874; IDH1-R132H enzyme, NADPH consumption, diaphorase/resazurin fluorescence; Potency, µM (titrated, usually from 76.6 µM), without a hit: at the highest dose activity change, negative = inhibition, most hits filed as inhibitors; 390,000 compounds, 0.093% hits; AID 602179; further: on the % scale 0 is the no-effect control and ±100 the full control effect; nearly all actives have a fitted effect of over 65% in size
Target sequence (O75874 whole entry R132H, stated change not applied): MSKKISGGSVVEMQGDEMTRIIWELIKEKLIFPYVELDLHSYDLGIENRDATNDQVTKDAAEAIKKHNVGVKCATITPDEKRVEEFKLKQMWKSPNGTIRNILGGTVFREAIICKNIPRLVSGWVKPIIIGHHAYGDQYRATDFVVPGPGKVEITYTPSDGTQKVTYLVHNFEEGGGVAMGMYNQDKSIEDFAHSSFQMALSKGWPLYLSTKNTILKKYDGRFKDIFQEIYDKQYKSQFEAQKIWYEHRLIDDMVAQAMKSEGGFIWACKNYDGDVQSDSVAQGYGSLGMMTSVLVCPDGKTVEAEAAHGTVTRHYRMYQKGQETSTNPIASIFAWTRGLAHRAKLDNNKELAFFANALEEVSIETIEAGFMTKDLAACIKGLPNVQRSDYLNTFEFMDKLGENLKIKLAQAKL
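IDH1-R132H (0.5 ug/mL dispensed) in pH 7.5 Tris buffer was preincubated 30 min with compound, then given a substrate mix of 0.016 mM NADPH and 2 mM alpha-KG for 80 min at room temperature; remaining NADPH was read by diaphorase/resazurin fluorescence.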
TrxR1 substrate: substrates of rat thioredoxin reductase 1; purified TrxR1 substrate turnover, NADPH consumption readout; Potency, µM (titrated, usually from 114 µM), for inactives: at the highest dose activity change, negative = substrate turnover; 390,000 compounds, 0.01% hits; AID 588456; further: on the % scale 0 is the no-effect control and ±100 the full control effect; nearly all actives have a fitted effect of over 50% in size
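Rat TrxR1, dispensed at 90 nM, was prereduced with 400 uM NADPH (final) for 5 min at ~22 deg C, then incubated with compound 15 min before 400 uM selenite. A first-read NADPH fluorescence drop versus no-compound background flagged substrates.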
A549 tox: counter-screen for Nrf2 inhibitors: cytotoxicity in A549 cells; Potency, µM (highest dose often 46 µM), for the others: at the top dose activity change, negative = cytotoxicity, usual class: inhibitors; 390,000 compounds, 0.16% hits; A549 ARE-Fluc cells, CellTiter-Fluor viability, 18-24 h; AID 504648; further: on the % scale 0 is the no-effect control and ±100 the full control effect
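A549 ARE_Fluc cells in 5% FBS OPTI-MEM were exposed to compounds in concentration-response for 18-24 h at 37 deg C. Viability was read by CellTiter-Fluor fluorescence (Ex 405/Em 525) after 30 min, before the luciferase read.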
rTrxR1 inhibitor: rat TrxR1 inhibition. AID 588453. 390,000 compounds, 1% hits. Potency, µM (doses to about 114 µM), for inactives: at the highest dose activity change, negative = inhibition, hits mostly inhibitors. recombinant rTrxR1, NADPH fluorescence consumption, selenite substrate. O89049; further: on the % scale 0 is the no-effect control and ±100 the full control effect; nearly all actives have a fitted effect of over 65% in size
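Rat TrxR1 (90 nM in the dispensed reagent) was pre-reduced with 400 uM NADPH for 5 min at room temperature, then incubated with compound for 15 min. After 400 uM selenite was added, NADPH fluorescence (Ex 340/Em 450 nm) was followed for 8 min.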
Mito fusion yeast: inhibitors of mitochondrial division or activators of mitochondrial fusion | S. cerevisiae fusion-defective mutant growth rescue, CellTiterGlo 48 h | Potency, µM (titrated, usually from 46.1 µM), inactives show at the highest dose growth rescue (activation), most hits filed as activators | 320,000 compounds, 0.23% hits | AID 485298; further: % of control where 0% means no effect; nearly all actives have a fitted effect of over 45% in size
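Luminescent cell viability in 1536-well qHTS format served as the measure of rescued growth in ts fusion-mutant S. cerevisiae cultured on non-fermentable YPEG for 48 hours at 37C.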
An asterisk follows results filed as active; ? = inconclusive; . = no result given; [ ] = another dose, or the depositor's remark. Shown are actives, neighbours in structure and some others; about 3.1% of the full set was active somewhere. The call rests on the fitted dose curve; in most records, active means well fitted curve in the direction sought with a large enough effect; inconclusive means small, poorly fitted or top-dose-only effect, or another doubt; inactive means no such curve, though single readings can be large; an effect the other way counts as inactive or inconclusive. Potency means the concentration at half of the fitted maximal effect.

SMILES | Nrf2 inh | mIDH1 inhibitor | TrxR1 substrate | A549 tox | rTrxR1 inhibitor | Mito fusion yeast
COc1ccccc1CN(C)C(=O)c1cccc(S(=O)(=O)N2CCCC2)c1 | -3% | 17% | 5% | 4% | 9% | -5%
CCCCC(=O)OCC(=O)C1(O)Cc2c(O)c3c(c(O)c2C(OC2CC(NC(=O)C(F)(F)F)C(O)C(C)O2)C1)C(=O)c1c(OC)cccc1C3=O (centres undefined) | 9.2µM* | -3% | -16% | ? | -12% | .
O=C(CS(=O)c1ccc(C(F)(F)F)cc1[N+](=O)[O-])Oc1ccccc1 (centres undefined) | ? | 8% | -2% | -10% | ? | 4%
Cc1c(CC(=O)NCCc2ccccc2F)c(=O)oc2cc(O)c(Cl)cc12 | 18% | -5% | 915% | -4% | 71µM* | .
COC(=O)c1c(NC(=O)C2COc3ccccc3O2)sc2c1CCN(C(C)=O)C2 (centres undefined) | 21µM* | 0% | -5% | ? | -2% | ?
COC(=O)c1ccc(CNC(=O)c2ccc(S(=O)(=O)N(C)c3ccccc3OC)cc2)cc1 | 23µM* | -5% | -4% | 0% | 0% | 5%
Cc1ccc2c(c1)c1c3n2CCN(C(=O)CN2CCN(C)CC2)C3CCC1 (centres undefined) | 9% | -1% | 18% | ? | 9% | -14%
O=S(=O)(c1ccc(NC(=S)N2CCN(c3ccc(O)cc3)CC2)cc1)N1CCOCC1 | 12µM* | -7% | -10% | -18% | -9%[57.1 µM] | 0%
CCOc1ccc(C(=O)c2cn(CC(=O)Nc3cc(OC)cc(OC)c3)c3ccc(F)cc3c2=O)cc1 | ? | 6% | -9% | -4% | 1% | .
CCOC(=O)N/N=C\c1ccc([N+](=O)[O-])s1 | 23µM* | 5% | -5% | ? | 17%[57.1 µM] | -7%
O=C(CSc1nnc(-c2ccccn2)n1Cc1ccco1)c1ccc(Cl)cc1 | -8% | 9% | -3% | 15% | ? | 8%
COc1ccc(N=c2scc(-c3ccc(OC)cc3)n2CCO)cc1 | 18µM* | 5% | -11% | -24% | -6% | 24%
Cn1nc(-c2ccccc2F)c2cc(C(=O)Nc3ccc4c(c3)OCCO4)sc21 | 15µM* | -3% | 11%[57.1 µM] | ? | 13%[57.1 µM] | 9%
CC1CCCN(c2ccc(C(=O)Nc3ccc4c(c3)OCO4)cc2[N+](=O)[O-])C1 (centres undefined) | ? | 7% | -9% | -5% | -12% | 18µM*
COc1ccc(NC(=O)CSc2ccc(-c3ccco3)nn2)cc1 | -2% | 0% | -9% | 0% | 50µM* | 1%
O=C(Cc1cccs1)Nc1cccc(-c2nnc(-c3ccco3)o2)c1 | -14% | 0% | 7%[57.1 µM] | -4% | -4%[57.1 µM] | -1%
C=C1CCN(C(CC(C)C)C(=O)Nc2nc3ccc(Cl)cc3s2)S(=O)(=O)c2ccccc21 (centres undefined) | ? | . | -3% | -20% | 8%[57.1 µM] | .
CC(C)c1cc(NC(=O)CCl)on1 | -3% | 5% | 0% | 1% | 50µM* | -26%
Cc1cccc(OCC(=O)Nc2cc(C)c(O)c(-c3nc4ccccc4o3)c2)c1 | . | . | -7% | . | -20% | .
O=C1NC(c2ccccc2)=C(c2nc3ccccc3s2)C(c2ccc(F)cc2)N1 (centres undefined) | 16µM* | 8% | -7% | ? | -12% | 1%
O=C1c2oc3ccccc3c(=O)c2C(c2cccs2)N1CCCN1CCOCC1 (centres undefined) | -8% | 8% | -8% | -18% | 40µM* | 1%
Cc1cnc2ccccc2c1C | . | . | 6% | . | 11% | .
CCN1C(=NCc2cccc(C(F)(F)F)c2)N[C@@H](c2cccc(C(F)(F)F)c2)C(C(=O)OC)=C1C | . | . | -11% | . | -2% | .
COc1cc(NC(=O)C(CC(C)C)NS(=O)(=O)c2ccc3c(c2)CCN3C(C)=O)cc(OC)c1 (centres undefined) | ? | -2% | 6% | -2% | 11% | .
Nc1nccc(SCc2ccc(Cl)cc2Cl)n1 | -5% | 7% | -7% | 2% | ? | .
COc1ccc(C2Oc3ccccc3C(=O)N2Cc2ccccc2)cc1COc1ccc(NC(C)=O)cc1 (centres undefined) | ? | . | . | -10% | . | .

Source: PubChem BioAssay
